Screens (PubChem)
D1 antag: human D1 dopamine receptor antagonism. HEK293 TREx D1 cells, calcium flux, dopamine EC80; hits give low values. activity change, negative = inhibition, % at 10 µM. 360,000 compounds, 3.2% hits. AID 504652; in the data active means activity change below about -30%; further: on the % scale 0 is the no-effect control and ±100 the full control effect
Target sequence (P21728 whole entry, looked up): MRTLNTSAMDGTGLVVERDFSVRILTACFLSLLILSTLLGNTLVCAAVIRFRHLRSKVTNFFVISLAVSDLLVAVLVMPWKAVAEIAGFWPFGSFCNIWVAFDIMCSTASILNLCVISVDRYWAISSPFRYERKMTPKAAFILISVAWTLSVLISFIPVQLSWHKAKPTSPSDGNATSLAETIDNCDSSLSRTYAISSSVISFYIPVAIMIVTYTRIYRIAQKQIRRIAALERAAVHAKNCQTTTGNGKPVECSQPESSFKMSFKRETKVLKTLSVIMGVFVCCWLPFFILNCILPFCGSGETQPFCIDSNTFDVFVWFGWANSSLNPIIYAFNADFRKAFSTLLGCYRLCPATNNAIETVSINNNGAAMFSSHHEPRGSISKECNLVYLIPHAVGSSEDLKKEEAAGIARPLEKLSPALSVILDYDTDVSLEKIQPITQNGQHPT
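Calcium flux readout: force-coupled, inducible Hek293 Trex D1 line, cells induced overnight at 30 C with tetracycline, dye-loaded 30–90 min at RT. Antagonism scored against EC80 dopamine challenge given 180 s after compound.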
D1 potentiator: enhances dopamine response at the human D1 receptor; HEK293 TREx D1 cells, calcium flux, dopamine EC20 potentiation; 360,000 compounds, 0.036% hits; P21728; potentiation, % at 10 µM; AID 504651; in the data active means potentiation above about 30%; further: 0% is about no effect
TRHR ag: agonists of human TRH receptor | P34981 | TRHR cells, calcium flux fluo-8, FDSS agonist mode | activation, % at 2 µM | 360,000 compounds, 0.18% hits | AID 493084; further: 0% is about no effect
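In this calcium-flux screen, cells bearing human TRHR are dye-loaded with fluo-8, baselined for 10 cycles, then exposed to library compounds; positive kinetic calcium responses during the agonist phase mark hits, with TRH as control.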
TRHR enhancer: TRH receptor (human) allosteric enhancement. P34981. TRHR cells, fluo-8 calcium fluorescence, EC20 TRH enhancement. enhancement, % at 2 µM. 360,000 compounds, 0.66% hits. AID 493056; in the data active means enhancement above about 30%; further: 0% is about no effect
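TRHR-expressing cells loaded with fluo-8 calcium dye were read kinetically (ex 480/em 530) during compound addition, then stimulated with an EC20 of TRH (10 nM final). Enhancement of the Gq-mediated intracellular calcium response was scored.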
Glioma ERSR ind: induces the endoplasmic reticulum stress response in human glioma cells; Potency, µM, for inactives: at the highest dose activation, usual class: activators; AID 602332; 420,000 compounds, 0.02% hits; U87-MG GRP78 promoter luciferase reporter, 16 h; active means well fitted activation curve with a large enough effect; further: potency means the concentration at half of the fitted maximal effect; series mostly up to about 76 µM; % of control where 0% means no effect; nearly all actives have a fitted effect of over 35% in size
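Stably transfected U87-MG human glioma cells carrying a GRP78-based luminescent sensor were seeded at 1000 cells/well, pin-dosed with compounds and incubated 16 h. Luciferase reagent was then added, and end-point luminescence was read after 10 min at room temperature.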
D1 ag: agonists of human D1 dopamine receptor; P21728; HEK293 T-REx D1 cells, calcium flux, agonist mode; activation, % at 2 µM; 360,000 compounds, 1% hits; AID 504660; further: 0% is about no effect
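Agonism was scored from calcium flux recorded over 180 s (1 read/s) after pintool compound addition, following a 10-cycle baseline. Cells were inducible force-coupled HEK293 TREx D1, plated overnight at 30 C and loaded with no-wash calcium dye.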
Starred values were filed as active, the others as inactive; ? = inconclusive; · = no result given. Sampled rows, rich in hits. Any-hit rate of the full collection: about 4%. Unless noted, no stated cut-off is given here; in the data, active means activation above about 30%; inactive means the rest.

SMILES	D1 antag	D1 potentiator	TRHR ag	TRHR enhancer	Glioma ERSR ind	D1 ag
CCOC(=O)C1[C@H]2C(=O)N(C(C)c3ccc(OC)cc3)C[C@]23C=C[C@H]1O3 (some centres not stated)	-41.1*	2.2	-0.4	-2.7	-5.3%	-0.3
COC(=O)c1ccc(Sc2ccccn2)c([N+](=O)[O-])c1	-34.3*	-8.6	-0.4	10.2	-3.4%	1.3
Cn1cc(CCNC(=O)C2CCC(=O)N(CCc3ccc(Cl)cc3)C2)cn1 (configuration not stated)	-51.9*	-18.2	0.2	-6.5	-2.4%	0.3
CCOC(=O)c1ccc(NS(=O)(=O)c2ccc3c(c2)OCCO3)cc1	-36.2*	-6.5	2.8	15.1	0.5%	24.6
CCOC(=O)c1cc2c(=O)n3ccccc3nc2n(CC(C)C)c1=NC(=O)C(C)(C)Oc1ccc(Cl)cc1	6.1	0.1	0.1	-6.7	-1.4%	-0.7
Cc1ccc(C)c2[nH]c(=O)c(CCNC(=O)Cc3cccs3)cc12	29.0	-1.9	-0.2	3.9	-1.2%	-0.8
Cc1ccc(OCC(=O)N(Cc2ccccc2)C(C)C)c([N+](=O)[O-])n1	2.0	-1.6	-0.8	-0.3	-4.7%	1.1
Cc1cc(NC(=O)C2CC(c3ccc(F)cc3)=NO2)n(-c2ccccc2)n1 (configuration not stated)	-63.9*	·	0.2	-3.4	0.0%	0.8
O=C(CCC(=O)N1CCSc2ccccc21)Nc1ccc(F)cc1	-6.6	2.6	-0.5	-5.1	-0.7%	5.3
Cc1cc(C)nc(SCC(=O)n2c3c(c4ccccc42)CCCC3)n1	23.4	1.1	-1.1	13.5	-1.4%	4.3
O=C(COc1ccc([N+](=O)[O-])cc1)Nc1ccncc1	-7.4	-2.8	-2.4	-2.2	-1.3%	10.4
O=C(CSCCO)Nc1cccc([N+](=O)[O-])c1	-1.2	-5.8	-0.4	2.1	-0.9%	0.4
COC(=O)NNC(=O)c1cccc(C)c1	-2.3	6.5	0.1	18.9	-6.2%	6.0
COCC1CCCCN1C(=O)c1cc(COc2ccc3ncccc3c2)on1 (configuration not stated)	-26.8	-1.4	1.2	-0.3	-9.7%	11.7
Cc1ccc(NC(=S)Nc2cccc(S(=O)(=O)Nc3c(C)n(C)n(-c4ccccc4)c3=O)c2)cc1	8.8	-7.0	-0.2	32.4*	9.3%	3.3
COc1ccccc1/C=C/C=C1\Oc2c(ccc(O)c2CN(C)C)C1=O	9.2	-12.1	17.3	1.0	7.1%	103.3*
Cc1cc(C)n2nc(C(=O)OCC(=O)NNC(=O)c3ccc(Cl)cc3)nc2n1	-9.7	0.7	0.4	-0.4	-2.0%	1.3
Nc1cc(S(=O)(=O)Nc2cc(Cl)ccc2Cl)ccc1N1CCCC1	-33.3*	-9.6	-1.0	5.6	-1.7%	3.8
N#Cc1nc(Nc2cccc3ccccc23)nc(NC2CCCC2)n1	-34.8*	-6.7	2.0	-6.1	·	8.3
Cc1cc(C)c2ccc3c(C)c(C)nc3c2[nH]1	-46.7*	-4.2	-1.0	7.7	1.7%	5.0
O=C(c1ccc(Cl)cc1)[C@@H]1[C@@H]2C(=O)N(c3ccc(Cl)cc3)C(=O)[C@@H]2C2c3ccccc3C=NN21 (some centres not stated)	-35.0*	1.3	4.9	0.2	-6.5%	27.9
O=C(CC1CCCCC1)NCCOc1ccccc1	6.5	0.7	0.0	1.0	0.6%	0.8
COCCn1c(-c2ccc(Br)cc2)nc2oc3cc(OC)ccc3c(=O)c2c1=O	-44.6*	0.2	-2.3	-4.3	-1.9%	-0.3
CCC(=O)N1CCN(c2ccc(NC(=O)c3cc4ccccc4o3)cc2Cl)CC1	-22.6	-6.0	-0.5	12.6	-12.0%	4.2
O=C1C2CC=CCC2C(=O)N1c1ccc(N2CCN(c3ccccn3)CC2)c([N+](=O)[O-])c1 (configuration not stated)	-36.1*	-3.6	1.5	7.4	-0.5%	13.5
SMILES	D1 antag	D1 potentiator	TRHR ag	TRHR enhancer	Glioma ERSR ind	D1 ag
NC(=O)CSc1ccc(S(=O)(=O)N2CCCCC2)cn1	7.3	·	7.6	4.0	-3.5%	40.7*
COC(=O)c1sccc1NC(=O)Nc1cc(OC)ccc1OC	-22.0	-3.1	-0.4	-1.0	-3.6%	1.1
Cc1nn(C)cc1C(C(=O)NC1CCCCC1)N(C(=O)Cc1cccs1)c1ccc(Cl)cc1 (configuration not stated)	-0.7	-8.8	2.5	-7.7	-5.6%	22.7
CC(=O)c1ccc(OC(C)C)c(CN2CCCCC2)c1	-18.5	-5.5	-0.1	-1.9	-0.9%	2.3
Cn1c(NCCO)nc2c1c(=O)n(Cc1ccc(F)cc1)c(=O)n2C	10.7	-1.2	-0.2	0.0	-3.3%	1.5
O=C(O)CSc1nnc(-c2cccc(S(=O)(=O)N3CCOCC3)c2)n1-c1cccc(Cl)c1	-31.2*	3.6	0.4	-2.5	-3.7%	2.7
CCN1C(=NCCc2ccccn2)N[C@@H](c2cccc(C(F)(F)F)c2)C(C(=O)OC)=C1C	-1.2	-3.1	0.7	-11.1	-0.5%	9.9
O=c1[nH]c2ccccc2nc1Cc1ccc(Cl)cc1	0.3	·	11.9	-8.8	1.6%	14.0
OC(CNC1CCCc2ccccc21)COc1ccc2ccccc2c1 (configuration not stated)	5.1	-0.6	0.8	7.3	3.0%	10.2
Cc1ccc(S(=O)(=O)Nc2cc(C(F)(F)F)ccc2N2CCOCC2)cc1	19.9	-1.1	0.2	32.9*	1.2%	2.0
CCc1cccc(CC)c1NC(=O)C(CC)Sc1nc2ccncc2[nH]1 (configuration not stated)	-2.8	-7.6	-0.9	-3.7	-4.9%	6.1
CC(C)(CNC(=O)Cc1ccc(NS(=O)(=O)c2cccc(C(F)(F)F)c2)cc1)N1CCOCC1	8.4	-6.9	-0.2	-5.0	-3.7%	0.2
C=CCOc1ccc(C2NC(=S)NC(C)=C2C(=O)c2ccccc2)cc1OC (configuration not stated)	-16.9	-0.8	0.4	9.7	1.5%	2.8
O=c1ccc2cc(O)c(O)cc2o1	-41.1*	-3.5	-0.1	-0.8	?	1.6
CCCP(=O)(CCC)CCP(=O)(c1ccccc1)c1ccccc1	11.3	8.2	0.1	-4.9	-4.9%	1.6
Cc1cccc(-n2ncc3c(Nc4ccc(F)cc4)ncnc32)c1	-49.1*	-16.6	1.5	6.7	-0.4%	0.1
COc1ccc(C(=O)CCC(=O)N2CCN(c3cccc(Cl)c3)CC2)cc1	-32.9*	-3.8	-0.2	-6.0	0.4%	11.6
CCCN(CCC)CCNC(=O)c1cn(C)c(=O)c2c1c1ccccc1n2C	-1.6	-0.5	-0.2	2.3	-2.0%	0.4
Cc1ccc(F)cc1CNC(=O)C1CCC(=O)N(CCc2ccccc2)C1 (configuration not stated)	4.1	1.2	-0.6	-2.4	2.6%	-0.4
CC(Oc1ccccc1)C(=O)OCC(=O)Nc1sccc1C(N)=O (configuration not stated)	-34.2*	-2.8	0.0	-1.1	-3.2%	13.5
